The source of these data is the supplement of paper PMC10849652.

Of roughly 7,900 targets only a part is listed; those with a hit were picked by preference. About 0.6% of all pairs of compound and target were hits.

Chain of UniProt Q9NP79 (Q9NP79 whole entry, looked up): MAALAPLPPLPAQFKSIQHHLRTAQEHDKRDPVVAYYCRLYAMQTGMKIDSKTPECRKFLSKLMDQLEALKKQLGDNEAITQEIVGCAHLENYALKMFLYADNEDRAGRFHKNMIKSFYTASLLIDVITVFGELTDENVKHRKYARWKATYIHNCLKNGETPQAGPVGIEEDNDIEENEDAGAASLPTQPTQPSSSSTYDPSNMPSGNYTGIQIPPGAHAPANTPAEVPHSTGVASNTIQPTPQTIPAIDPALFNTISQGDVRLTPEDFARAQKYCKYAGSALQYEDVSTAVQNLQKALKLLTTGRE
Chain of UniProt Q641Q2 (Q641Q2 whole entry, looked up): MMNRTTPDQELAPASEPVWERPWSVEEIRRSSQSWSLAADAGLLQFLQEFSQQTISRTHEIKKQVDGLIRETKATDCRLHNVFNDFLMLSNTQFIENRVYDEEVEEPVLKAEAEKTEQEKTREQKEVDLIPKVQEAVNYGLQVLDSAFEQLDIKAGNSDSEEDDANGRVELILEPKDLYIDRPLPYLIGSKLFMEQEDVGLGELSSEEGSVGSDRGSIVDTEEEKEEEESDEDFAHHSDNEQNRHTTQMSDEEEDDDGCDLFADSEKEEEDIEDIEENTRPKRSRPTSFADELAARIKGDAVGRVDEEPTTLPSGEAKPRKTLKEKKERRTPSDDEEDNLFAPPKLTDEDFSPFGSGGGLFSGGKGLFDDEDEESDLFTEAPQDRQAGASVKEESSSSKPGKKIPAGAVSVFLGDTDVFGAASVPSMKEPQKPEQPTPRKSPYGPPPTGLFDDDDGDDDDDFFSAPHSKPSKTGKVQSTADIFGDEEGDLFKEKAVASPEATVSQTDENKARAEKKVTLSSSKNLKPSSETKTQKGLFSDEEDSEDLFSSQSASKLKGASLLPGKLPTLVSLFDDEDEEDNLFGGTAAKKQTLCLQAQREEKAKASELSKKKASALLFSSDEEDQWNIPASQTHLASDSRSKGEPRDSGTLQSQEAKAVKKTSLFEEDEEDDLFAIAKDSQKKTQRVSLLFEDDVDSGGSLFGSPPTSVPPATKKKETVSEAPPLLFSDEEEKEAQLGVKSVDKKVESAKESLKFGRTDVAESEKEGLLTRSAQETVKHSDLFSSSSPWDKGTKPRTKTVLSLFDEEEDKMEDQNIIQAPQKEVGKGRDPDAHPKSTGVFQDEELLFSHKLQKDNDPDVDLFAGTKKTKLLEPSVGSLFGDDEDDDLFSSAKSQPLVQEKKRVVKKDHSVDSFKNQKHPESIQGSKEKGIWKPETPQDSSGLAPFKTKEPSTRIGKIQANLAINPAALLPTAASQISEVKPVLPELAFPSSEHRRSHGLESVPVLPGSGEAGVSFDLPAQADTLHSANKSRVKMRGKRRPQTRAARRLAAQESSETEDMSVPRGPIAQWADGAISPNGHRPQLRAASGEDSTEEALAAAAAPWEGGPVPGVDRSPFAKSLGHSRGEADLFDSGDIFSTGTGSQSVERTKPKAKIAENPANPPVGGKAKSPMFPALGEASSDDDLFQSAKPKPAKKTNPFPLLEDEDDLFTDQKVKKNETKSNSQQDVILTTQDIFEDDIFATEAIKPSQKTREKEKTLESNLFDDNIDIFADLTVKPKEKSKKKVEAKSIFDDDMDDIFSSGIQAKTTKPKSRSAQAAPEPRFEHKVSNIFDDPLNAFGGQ
Chain of UniProt P12956 (P12956 whole entry, looked up): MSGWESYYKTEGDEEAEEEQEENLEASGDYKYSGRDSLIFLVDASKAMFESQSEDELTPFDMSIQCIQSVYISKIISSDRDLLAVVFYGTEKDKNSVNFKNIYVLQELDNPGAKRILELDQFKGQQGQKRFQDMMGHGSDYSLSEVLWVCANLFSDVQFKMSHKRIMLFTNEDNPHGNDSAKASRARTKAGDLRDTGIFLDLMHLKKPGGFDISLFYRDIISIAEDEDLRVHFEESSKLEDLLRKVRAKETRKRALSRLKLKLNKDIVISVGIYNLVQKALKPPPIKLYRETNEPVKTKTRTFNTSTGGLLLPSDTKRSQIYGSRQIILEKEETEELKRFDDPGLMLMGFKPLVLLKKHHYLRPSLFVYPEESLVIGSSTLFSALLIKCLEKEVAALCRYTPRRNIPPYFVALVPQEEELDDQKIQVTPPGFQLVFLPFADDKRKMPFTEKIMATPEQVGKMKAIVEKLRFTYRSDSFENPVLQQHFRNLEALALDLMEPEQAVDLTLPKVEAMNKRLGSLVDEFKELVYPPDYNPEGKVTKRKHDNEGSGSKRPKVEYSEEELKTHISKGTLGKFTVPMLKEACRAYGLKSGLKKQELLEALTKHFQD
Chain of UniProt A6NIH7 (A6NIH7 whole entry, looked up): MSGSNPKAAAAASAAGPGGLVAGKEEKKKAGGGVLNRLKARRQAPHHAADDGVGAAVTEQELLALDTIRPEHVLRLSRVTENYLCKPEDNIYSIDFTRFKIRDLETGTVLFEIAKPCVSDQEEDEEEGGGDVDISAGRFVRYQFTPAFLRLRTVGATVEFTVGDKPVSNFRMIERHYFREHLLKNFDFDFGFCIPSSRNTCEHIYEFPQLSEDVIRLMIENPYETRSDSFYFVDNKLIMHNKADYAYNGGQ
Chain of UniProt Q9UPU5 (Q9UPU5 whole entry, looked up): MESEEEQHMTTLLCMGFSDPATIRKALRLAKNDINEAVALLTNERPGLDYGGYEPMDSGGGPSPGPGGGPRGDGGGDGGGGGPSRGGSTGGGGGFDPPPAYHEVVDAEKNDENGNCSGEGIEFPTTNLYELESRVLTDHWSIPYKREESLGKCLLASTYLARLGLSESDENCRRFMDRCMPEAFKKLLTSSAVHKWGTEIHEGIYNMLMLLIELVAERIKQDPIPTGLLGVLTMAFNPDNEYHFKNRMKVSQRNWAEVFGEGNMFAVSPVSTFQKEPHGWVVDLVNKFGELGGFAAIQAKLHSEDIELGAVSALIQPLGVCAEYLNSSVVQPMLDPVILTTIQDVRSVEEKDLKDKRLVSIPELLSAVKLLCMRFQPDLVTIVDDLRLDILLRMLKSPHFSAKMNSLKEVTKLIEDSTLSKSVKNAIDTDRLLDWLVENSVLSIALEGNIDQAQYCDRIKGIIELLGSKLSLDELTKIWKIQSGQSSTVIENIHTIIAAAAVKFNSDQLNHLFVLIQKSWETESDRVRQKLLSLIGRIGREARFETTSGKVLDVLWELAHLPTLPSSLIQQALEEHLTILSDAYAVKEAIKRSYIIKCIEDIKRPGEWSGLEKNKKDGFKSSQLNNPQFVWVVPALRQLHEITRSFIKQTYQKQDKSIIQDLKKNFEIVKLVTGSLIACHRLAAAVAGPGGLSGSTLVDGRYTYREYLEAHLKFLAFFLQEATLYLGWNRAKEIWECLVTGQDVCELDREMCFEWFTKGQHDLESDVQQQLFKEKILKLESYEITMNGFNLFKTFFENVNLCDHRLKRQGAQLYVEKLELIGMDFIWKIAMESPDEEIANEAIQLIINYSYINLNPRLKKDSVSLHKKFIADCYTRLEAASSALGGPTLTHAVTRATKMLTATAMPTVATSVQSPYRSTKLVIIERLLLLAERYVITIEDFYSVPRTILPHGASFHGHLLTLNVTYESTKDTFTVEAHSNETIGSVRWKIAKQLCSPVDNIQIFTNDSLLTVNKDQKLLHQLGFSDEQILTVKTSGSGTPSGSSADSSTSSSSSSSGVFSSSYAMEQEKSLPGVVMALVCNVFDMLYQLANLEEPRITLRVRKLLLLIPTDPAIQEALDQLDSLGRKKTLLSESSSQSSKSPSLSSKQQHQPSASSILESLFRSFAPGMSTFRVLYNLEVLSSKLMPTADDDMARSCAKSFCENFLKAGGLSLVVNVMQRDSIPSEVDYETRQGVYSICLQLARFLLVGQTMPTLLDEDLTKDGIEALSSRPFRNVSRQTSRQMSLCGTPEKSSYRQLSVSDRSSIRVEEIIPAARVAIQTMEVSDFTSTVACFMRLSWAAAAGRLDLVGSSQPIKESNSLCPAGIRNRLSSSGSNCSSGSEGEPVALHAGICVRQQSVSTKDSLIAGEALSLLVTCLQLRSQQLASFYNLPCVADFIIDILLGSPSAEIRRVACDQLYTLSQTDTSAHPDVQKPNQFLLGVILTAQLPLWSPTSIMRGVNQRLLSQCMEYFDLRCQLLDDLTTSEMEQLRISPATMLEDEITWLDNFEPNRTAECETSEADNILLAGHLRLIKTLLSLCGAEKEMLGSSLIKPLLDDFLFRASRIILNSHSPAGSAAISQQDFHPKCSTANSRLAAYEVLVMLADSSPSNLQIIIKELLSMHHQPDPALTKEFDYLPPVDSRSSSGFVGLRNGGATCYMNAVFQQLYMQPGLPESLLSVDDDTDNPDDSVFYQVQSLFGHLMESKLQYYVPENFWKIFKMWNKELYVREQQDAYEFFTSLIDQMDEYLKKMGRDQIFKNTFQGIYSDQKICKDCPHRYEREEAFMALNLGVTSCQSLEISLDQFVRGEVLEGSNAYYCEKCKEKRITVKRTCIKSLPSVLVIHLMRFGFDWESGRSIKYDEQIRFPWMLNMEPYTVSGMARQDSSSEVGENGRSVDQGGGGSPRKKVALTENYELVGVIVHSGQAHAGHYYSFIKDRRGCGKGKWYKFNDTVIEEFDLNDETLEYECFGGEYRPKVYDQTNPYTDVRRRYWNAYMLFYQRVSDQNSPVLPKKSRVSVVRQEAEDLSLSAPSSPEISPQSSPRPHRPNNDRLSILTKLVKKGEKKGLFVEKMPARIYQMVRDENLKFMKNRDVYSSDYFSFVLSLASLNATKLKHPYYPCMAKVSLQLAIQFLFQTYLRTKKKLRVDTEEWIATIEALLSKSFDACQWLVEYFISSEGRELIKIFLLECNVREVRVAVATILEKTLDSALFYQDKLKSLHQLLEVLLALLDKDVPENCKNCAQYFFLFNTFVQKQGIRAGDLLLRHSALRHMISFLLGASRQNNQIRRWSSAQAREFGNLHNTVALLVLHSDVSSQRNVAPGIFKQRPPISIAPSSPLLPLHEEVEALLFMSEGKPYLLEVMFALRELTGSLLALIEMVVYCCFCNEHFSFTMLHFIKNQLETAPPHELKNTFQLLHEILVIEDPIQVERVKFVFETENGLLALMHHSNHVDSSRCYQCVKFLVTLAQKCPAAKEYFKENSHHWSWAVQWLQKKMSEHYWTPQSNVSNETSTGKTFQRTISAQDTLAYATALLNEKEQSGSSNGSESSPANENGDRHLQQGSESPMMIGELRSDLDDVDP

Compound in this assay: Cc1sc2c(c1C)C(c1ccc(Cl)cc1)=N[C@@H](CC(=O)OC(C)(C)C)c1nnc(C)n1-2
Nature of the assay: log2 fold change, soluble protein after heating vs DMSO (PISA); higher = thermal stabilisation; K562 cells, 10 uM, 30 min; active = over 0.2 and 3.5 SD of the protein, either way, in both replicates (recomputed). The procedure, abridged:
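Soluble protein was quantified by TMTpro 16plex LC-MS/MS after channel sums were equalised. It was obtained as the supernatant after 21,000xg for 90 min from pooled aliquots of K562 cells (2×10^6 cells/mL, 10 μM compound, 30 min) heated for 3 min across 48°C-58°C and extracted in PBS with 0.5% NP-40 at 4°C. Thermal stability values are relative to control samples and come from duplicates. They are given as log2 fold changes.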
As for VPS33B (UniProt Q9H267), the log2 fold change was 0.008 (inactive).
With USP24 (UniProt Q9UPU5), the log2 fold change was -0.198 (inactive).
Next, UBIAD1 (UniProt Q9Y5Z9): -0.074 (inactive); TMEM9B (UniProt Q9NQ34): -0.041 (inactive); TRIM4 (UniProt Q9C037): -0.04 (inactive).
Next, WDR75 (UniProt Q8IWA0): 0.304 (inactive).
For the target TTI1 (UniProt O43156), the log2 fold change was -0.025 (inactive).
Next, VTA1 (UniProt Q9NP79): -0.075 (inactive); VPS51 (UniProt Q9UID3): -0.048 (inactive).
On to TRAPPC11 (UniProt Q7Z392), for which the log2 fold change is -0.031 (inactive).
With UBE2S (UniProt Q16763), the log2 fold change was 0 (inactive).
For UCHL5 (UniProt Q9Y5K5), the log2 fold change was 0.027 (inactive).
WDR43 (UniProt Q15061): the log2 fold change is -0.009 (inactive).
TMEM63B (UniProt Q5T3F8): the log2 fold change is -0.036 (inactive).
Next, UBXN10 (UniProt Q96LJ8): 0.018 (inactive).
Regarding UHRF1BP1L (UniProt A0JNW5), the log2 fold change was -0.027 (inactive).
Next, WDCP (UniProt Q9H6R7): 0.039 (inactive); UNC119B (UniProt A6NIH7): -0.016 (inactive).
Take XRCC6 (UniProt P12956): the log2 fold change is -0.022 (inactive).
As to XPO5 (UniProt Q9HAV4), the log2 fold change was -0.024 (inactive).
Next, UBAP2L isoform 5 (UniProt Q14157): -0.016 (inactive); TMEM70 (UniProt Q9BUB7): -0.05 (inactive).
Turning to WASHC2A (UniProt Q641Q2), the log2 fold change is 0.069 (inactive).
